# Measurements published in article PMC7862700, “An all-to-all approach to the identification of sequence-specific readers for epigenetic DNA modifications on cytosine”.
# Key:
# Experiment in all cases: DAPPL (digital affinity profiling via proximity ligation, sequencing); 10 mM Tris-HCl pH 7.5, 50 mM NaCl, 1 mM DTT, 4% glycerol, room temperature, 30 min; GST-TFs on glutathione beads, 16-mer random dsDNA library, 0.1% formaldehyde crosslink after washing; high values mean tight binding
# FEV = biological target: T1, FEV (Homo sapiens, UniProt Q99581 1-238); details: protein: recombinant; tags: N-terminal GST; dsDNA, one strand shown
# T1 sequence: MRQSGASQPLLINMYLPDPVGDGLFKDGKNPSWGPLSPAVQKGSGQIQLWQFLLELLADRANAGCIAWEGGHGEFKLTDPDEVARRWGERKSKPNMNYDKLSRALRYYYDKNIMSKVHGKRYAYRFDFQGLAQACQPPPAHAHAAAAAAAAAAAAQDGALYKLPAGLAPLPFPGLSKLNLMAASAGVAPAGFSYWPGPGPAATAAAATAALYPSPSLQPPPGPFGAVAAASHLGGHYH
# Procedure, shortened: (§1)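 Binding signal is each hexamer's read frequency for a factor divided by its frequency in the tag-only sample. The factors were GST-fused human transcription factors from yeast, captured on glutathione beads, DNA-barcoded and pooled with that sample. Pools were incubated with 200 nmole of a random double-stranded 16-mer DNA library in Tris/NaCl/DTT/glycerol buffer at room temperature for 30 min, then washed, crosslinked with 0.1% formaldehyde, proximity-ligated with BsaI/T4 ligase (1 h, 37 °C), PCR-amplified and sequenced on an Illumina NextSeq500.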
# ETV5 = ETV5 (Homo sapiens, UniProt P41161 1-510); details: protein: recombinant; tags: N-terminal GST; dsDNA, one strand shown
# Chain of ETV5 (P41161 whole entry): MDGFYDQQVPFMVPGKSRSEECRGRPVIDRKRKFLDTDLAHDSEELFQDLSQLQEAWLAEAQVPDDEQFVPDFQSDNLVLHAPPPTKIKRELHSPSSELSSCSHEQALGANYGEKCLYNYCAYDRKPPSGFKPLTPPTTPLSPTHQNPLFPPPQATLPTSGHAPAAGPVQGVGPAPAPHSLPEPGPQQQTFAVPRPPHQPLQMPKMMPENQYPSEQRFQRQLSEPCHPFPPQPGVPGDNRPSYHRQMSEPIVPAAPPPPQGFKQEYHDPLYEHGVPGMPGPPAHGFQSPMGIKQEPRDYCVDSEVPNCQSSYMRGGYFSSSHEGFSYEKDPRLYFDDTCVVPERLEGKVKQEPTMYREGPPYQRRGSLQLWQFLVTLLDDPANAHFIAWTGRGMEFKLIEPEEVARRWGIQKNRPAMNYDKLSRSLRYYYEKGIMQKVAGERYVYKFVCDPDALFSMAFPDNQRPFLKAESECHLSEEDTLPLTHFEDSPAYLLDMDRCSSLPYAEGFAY
# Procedure, shortened: as §1
# HSF1 = HSF1 (Homo sapiens, UniProt Q00613 1-529); details: protein: recombinant; tags: N-terminal GST; chain copies: 3; dsDNA, one strand shown
# Chain of HSF1 (Q00613 whole entry): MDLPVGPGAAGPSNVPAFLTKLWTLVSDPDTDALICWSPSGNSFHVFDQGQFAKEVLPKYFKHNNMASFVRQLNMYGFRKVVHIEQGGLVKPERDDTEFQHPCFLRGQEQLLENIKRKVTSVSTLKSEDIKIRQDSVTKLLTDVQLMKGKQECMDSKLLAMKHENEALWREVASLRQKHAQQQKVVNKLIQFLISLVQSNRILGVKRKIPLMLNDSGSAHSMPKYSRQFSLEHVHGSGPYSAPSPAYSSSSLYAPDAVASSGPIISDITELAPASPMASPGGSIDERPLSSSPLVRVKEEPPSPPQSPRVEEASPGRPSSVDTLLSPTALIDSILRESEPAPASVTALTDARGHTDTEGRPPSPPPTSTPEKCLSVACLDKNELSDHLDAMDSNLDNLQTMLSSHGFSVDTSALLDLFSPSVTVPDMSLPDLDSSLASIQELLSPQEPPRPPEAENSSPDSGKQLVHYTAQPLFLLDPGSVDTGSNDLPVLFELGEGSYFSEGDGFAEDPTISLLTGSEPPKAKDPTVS
# Procedure, shortened: as §1
# SPIC = biological target: T2, SPIC (Homo sapiens, UniProt Q8N5J4 1-248); details: protein: recombinant; tags: N-terminal GST; dsDNA, one strand shown
# T2 sequence: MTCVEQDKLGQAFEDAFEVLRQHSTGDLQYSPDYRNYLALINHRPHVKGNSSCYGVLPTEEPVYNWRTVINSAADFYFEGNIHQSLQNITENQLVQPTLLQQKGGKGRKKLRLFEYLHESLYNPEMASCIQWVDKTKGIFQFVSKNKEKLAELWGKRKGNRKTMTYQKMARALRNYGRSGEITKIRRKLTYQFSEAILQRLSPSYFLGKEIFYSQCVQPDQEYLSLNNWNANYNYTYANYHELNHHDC
# Procedure, shortened: as §1
# ELF4 = ELF4 (Homo sapiens, UniProt Q99607 1-663); details: protein: recombinant; tags: N-terminal GST; dsDNA, one strand shown
# Chain of ELF4 (Q99607 whole entry): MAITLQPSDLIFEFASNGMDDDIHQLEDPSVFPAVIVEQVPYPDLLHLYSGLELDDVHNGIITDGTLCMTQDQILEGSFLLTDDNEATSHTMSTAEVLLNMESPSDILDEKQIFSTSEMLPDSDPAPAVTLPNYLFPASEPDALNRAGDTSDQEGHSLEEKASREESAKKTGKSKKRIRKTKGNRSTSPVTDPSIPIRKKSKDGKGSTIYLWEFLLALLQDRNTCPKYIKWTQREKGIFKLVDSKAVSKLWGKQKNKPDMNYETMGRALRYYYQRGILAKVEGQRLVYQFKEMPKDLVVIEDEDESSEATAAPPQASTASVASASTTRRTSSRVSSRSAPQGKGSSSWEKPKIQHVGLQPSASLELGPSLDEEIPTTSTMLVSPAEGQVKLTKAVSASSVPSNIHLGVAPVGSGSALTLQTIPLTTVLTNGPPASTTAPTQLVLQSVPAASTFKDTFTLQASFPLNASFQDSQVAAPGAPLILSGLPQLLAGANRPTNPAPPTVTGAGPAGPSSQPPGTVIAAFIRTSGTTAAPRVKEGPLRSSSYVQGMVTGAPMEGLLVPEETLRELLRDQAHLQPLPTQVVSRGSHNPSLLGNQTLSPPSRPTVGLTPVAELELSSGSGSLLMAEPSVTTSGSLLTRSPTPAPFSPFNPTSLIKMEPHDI
# Procedure, shortened: as §1
# ELK4 = biological target: T3, ELK4 (Homo sapiens, UniProt P28324-2 1-405); details: protein: recombinant; tags: N-terminal GST; dsDNA, one strand shown
# T3 sequence: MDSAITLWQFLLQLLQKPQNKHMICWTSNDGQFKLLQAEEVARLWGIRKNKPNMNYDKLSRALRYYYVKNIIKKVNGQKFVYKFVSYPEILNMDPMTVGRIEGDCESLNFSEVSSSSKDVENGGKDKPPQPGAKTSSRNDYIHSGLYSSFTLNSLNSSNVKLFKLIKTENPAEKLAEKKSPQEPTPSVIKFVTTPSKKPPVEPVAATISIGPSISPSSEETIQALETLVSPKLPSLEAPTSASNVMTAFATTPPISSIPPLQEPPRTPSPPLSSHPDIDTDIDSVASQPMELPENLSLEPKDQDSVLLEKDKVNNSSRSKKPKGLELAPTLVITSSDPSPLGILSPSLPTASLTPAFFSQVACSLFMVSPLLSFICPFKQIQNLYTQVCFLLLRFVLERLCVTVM
# Procedure, shortened: as §1
# ETV2 = biological target: T4, ETV2 (Homo sapiens, UniProt O00321 1-342); details: protein: recombinant; tags: N-terminal GST; dsDNA, one strand shown
# T4 sequence: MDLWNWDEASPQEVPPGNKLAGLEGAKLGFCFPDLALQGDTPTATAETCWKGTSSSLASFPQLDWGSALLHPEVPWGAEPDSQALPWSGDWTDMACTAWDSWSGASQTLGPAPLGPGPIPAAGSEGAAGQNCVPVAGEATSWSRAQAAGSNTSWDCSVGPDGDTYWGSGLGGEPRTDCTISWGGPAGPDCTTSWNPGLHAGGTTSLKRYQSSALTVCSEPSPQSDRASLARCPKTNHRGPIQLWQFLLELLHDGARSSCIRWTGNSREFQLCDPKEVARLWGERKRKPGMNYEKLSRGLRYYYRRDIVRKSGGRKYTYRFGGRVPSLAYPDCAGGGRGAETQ
# Procedure, shortened: as §1
# ELF3 = biological target: T5, ELF3 (Homo sapiens, UniProt P78545 1-371); details: protein: recombinant; tags: N-terminal GST; dsDNA, one strand shown
# T5 sequence: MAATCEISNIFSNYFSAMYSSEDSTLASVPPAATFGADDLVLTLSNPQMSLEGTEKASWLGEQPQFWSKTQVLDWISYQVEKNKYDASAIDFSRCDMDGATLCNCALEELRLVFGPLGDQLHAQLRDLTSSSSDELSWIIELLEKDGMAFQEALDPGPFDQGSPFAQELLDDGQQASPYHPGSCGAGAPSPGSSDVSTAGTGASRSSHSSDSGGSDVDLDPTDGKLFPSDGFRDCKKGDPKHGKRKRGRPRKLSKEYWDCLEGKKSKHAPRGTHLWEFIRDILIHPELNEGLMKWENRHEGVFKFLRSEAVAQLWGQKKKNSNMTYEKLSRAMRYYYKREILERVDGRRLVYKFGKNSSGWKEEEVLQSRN
# Procedure, shortened: as §1
# CRX = CRX (Homo sapiens, UniProt O43186 1-299); details: protein: recombinant; tags: N-terminal GST; dsDNA, one strand shown
# Chain of CRX (O43186 whole entry): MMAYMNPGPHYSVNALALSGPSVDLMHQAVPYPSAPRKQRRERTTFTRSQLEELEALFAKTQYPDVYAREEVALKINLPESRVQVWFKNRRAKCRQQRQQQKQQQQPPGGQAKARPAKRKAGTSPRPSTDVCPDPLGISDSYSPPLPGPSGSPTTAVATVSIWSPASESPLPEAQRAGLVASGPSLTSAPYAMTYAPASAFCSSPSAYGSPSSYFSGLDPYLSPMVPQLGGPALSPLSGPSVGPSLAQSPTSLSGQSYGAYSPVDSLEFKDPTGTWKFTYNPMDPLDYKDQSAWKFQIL
# Procedure, shortened: as §1
# ETV1 = ETV1 (Homo sapiens, UniProt P50549 1-477); details: protein: recombinant; tags: N-terminal GST; dsDNA, one strand shown
# Chain of ETV1 (P50549 whole entry): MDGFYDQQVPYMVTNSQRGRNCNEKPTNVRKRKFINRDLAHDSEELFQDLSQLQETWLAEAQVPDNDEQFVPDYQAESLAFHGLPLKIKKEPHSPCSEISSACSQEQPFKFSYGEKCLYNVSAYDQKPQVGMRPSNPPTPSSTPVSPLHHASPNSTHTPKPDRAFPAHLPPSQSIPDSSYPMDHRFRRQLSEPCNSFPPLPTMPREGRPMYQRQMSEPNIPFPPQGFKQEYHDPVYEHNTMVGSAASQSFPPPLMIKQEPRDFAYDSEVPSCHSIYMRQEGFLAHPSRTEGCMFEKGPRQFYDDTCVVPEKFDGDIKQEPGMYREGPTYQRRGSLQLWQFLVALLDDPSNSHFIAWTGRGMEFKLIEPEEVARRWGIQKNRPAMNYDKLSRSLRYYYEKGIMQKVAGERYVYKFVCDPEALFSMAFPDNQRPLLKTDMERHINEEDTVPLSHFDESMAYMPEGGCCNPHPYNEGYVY
# Procedure, shortened: as §1
# ERF = biological target: T6, ERF (Homo sapiens, UniProt P50548 1-548); details: protein: recombinant; tags: N-terminal GST; dsDNA, one strand shown
# T6 sequence: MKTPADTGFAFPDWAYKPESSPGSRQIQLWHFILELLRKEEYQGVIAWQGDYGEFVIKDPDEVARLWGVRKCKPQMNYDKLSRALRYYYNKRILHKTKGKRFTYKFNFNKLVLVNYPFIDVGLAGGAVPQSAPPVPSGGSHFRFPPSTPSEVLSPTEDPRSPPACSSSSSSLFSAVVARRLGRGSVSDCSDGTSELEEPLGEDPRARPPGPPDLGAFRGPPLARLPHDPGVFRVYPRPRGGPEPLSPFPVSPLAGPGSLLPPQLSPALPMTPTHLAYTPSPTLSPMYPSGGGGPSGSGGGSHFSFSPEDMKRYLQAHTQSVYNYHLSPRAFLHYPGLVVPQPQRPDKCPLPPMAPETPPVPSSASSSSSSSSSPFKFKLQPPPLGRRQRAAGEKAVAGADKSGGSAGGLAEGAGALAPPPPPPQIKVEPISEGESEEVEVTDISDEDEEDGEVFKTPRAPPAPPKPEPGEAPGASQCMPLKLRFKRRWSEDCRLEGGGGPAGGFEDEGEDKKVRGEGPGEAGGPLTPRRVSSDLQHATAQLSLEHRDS
# Procedure, shortened: as §1
# ETV3L = biological target: T7, ETV3L (Homo sapiens, UniProt Q6ZN32 1-361); details: protein: recombinant; tags: N-terminal GST; dsDNA, one strand shown
# T7 sequence: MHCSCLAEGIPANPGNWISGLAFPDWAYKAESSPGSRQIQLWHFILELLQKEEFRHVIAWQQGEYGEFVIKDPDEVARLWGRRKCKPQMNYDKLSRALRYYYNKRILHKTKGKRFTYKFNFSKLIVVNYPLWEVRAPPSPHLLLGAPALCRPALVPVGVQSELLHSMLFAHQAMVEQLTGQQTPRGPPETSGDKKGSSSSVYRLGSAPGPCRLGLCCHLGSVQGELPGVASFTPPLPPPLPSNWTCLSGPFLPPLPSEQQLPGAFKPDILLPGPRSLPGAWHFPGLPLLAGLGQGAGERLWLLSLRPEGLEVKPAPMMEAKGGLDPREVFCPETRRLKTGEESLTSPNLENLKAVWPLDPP
# Procedure, shortened: as §1
# ETS2 = biological target: T8, ETS2 (Homo sapiens, UniProt P15036 1-469); details: protein: recombinant; tags: N-terminal GST; dsDNA, one strand shown
# T8 sequence: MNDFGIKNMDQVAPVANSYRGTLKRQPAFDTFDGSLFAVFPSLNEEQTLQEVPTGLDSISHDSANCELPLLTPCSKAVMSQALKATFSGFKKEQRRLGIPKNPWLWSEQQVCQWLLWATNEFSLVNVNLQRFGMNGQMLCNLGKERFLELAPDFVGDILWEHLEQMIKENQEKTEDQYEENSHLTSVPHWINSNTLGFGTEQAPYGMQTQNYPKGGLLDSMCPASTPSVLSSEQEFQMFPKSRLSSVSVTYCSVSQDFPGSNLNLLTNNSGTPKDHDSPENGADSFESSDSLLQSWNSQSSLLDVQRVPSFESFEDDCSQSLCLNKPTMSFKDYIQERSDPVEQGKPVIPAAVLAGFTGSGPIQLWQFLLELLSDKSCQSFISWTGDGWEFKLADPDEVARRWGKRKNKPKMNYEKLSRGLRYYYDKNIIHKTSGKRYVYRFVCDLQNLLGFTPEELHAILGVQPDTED
# Procedure, shortened: as §1
# SPDEF = biological target: T9, SPDEF (Homo sapiens, UniProt O95238 1-335); details: protein: recombinant; tags: N-terminal GST; dsDNA, one strand shown
# T9 sequence: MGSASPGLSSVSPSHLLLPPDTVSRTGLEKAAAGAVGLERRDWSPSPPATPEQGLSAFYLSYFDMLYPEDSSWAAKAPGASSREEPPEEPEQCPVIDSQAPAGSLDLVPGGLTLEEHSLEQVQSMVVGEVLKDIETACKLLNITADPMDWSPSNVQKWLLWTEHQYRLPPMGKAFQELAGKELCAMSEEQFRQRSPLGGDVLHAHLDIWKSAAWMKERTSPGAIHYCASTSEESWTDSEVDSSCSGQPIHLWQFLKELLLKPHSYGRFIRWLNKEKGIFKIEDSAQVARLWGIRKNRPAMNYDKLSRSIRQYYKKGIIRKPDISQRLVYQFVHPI
# Procedure, shortened: as §1
# ETV7 = biological target: T10, ETV7 (Homo sapiens, UniProt Q9Y603 1-341); details: protein: recombinant; tags: N-terminal GST; dsDNA, one strand shown
# T10 sequence: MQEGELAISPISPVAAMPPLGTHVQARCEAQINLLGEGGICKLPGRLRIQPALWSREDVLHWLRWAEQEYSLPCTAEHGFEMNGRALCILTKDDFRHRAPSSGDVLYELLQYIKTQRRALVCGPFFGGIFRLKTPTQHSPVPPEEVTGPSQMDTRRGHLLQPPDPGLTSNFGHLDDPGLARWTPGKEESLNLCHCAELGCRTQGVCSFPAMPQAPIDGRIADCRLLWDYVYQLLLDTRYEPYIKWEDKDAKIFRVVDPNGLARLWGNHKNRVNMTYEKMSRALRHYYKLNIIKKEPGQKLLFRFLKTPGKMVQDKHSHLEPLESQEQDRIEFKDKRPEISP
# Procedure, shortened: as §1
# ELF5 = biological target: T11, ELF5 (Homo sapiens, UniProt Q9UKW6-2 1-255); details: protein: recombinant; tags: N-terminal GST; dsDNA, one strand shown
# T11 sequence: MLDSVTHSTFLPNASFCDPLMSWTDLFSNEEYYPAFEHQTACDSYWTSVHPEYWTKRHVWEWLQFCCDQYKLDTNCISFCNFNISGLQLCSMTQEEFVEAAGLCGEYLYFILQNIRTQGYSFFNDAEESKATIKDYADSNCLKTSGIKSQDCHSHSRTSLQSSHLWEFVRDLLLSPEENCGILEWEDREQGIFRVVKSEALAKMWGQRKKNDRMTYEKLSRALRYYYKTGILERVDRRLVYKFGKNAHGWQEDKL
# Procedure, shortened: as §1
# ETV3 = biological target: T12, ETV3 (Homo sapiens, UniProt P41162-2 1-143); details: protein: recombinant; tags: N-terminal GST; dsDNA, one strand shown
# T12 sequence: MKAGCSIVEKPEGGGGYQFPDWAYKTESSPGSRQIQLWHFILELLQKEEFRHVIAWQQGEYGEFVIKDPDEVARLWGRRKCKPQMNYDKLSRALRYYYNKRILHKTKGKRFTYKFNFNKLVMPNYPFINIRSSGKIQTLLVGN
# Procedure, shortened: as §1
# ETV6 = ETV6 (Homo sapiens, UniProt P41212 1-452); details: protein: recombinant; tags: N-terminal GST; dsDNA, one strand shown
# Chain of ETV6 (P41212 whole entry): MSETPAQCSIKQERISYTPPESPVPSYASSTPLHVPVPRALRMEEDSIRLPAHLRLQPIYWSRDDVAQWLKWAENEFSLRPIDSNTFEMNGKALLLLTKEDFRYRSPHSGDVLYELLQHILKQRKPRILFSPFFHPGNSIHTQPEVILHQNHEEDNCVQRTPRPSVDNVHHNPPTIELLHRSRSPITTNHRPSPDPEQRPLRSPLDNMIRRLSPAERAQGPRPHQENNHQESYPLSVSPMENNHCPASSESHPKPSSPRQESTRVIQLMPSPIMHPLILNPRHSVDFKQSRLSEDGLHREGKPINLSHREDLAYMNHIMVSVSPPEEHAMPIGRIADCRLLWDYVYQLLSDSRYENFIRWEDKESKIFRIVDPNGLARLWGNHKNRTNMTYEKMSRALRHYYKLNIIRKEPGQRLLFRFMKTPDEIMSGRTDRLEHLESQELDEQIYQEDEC
# Procedure, shortened: as §1
sequence,measurement,setting,value
TAATAA,binding signal,FEV,"1.13 fold enrichment (6-mer frequency, TF over GST control)"
same,binding signal,ETV5,"1.22 fold enrichment (6-mer frequency, TF over GST control)"
same,binding signal,HSF1,"1.76 fold enrichment (6-mer frequency, TF over GST control)"
same,binding signal,SPIC,"1.17 fold enrichment (6-mer frequency, TF over GST control)"
same,binding signal,ELF4,"1.21 fold enrichment (6-mer frequency, TF over GST control)"
same,binding signal,ELK4,"1.06 fold enrichment (6-mer frequency, TF over GST control)"
same,binding signal,ETV2,"1.17 fold enrichment (6-mer frequency, TF over GST control)"
same,binding signal,ELF3,"1.21 fold enrichment (6-mer frequency, TF over GST control)"
same,binding signal,CRX,"2.43 fold enrichment (6-mer frequency, TF over GST control)"
same,binding signal,ETV1,"1.12 fold enrichment (6-mer frequency, TF over GST control)"
same,binding signal,ERF,"1.28 fold enrichment (6-mer frequency, TF over GST control)"
same,binding signal,ETV3L,"1.24 fold enrichment (6-mer frequency, TF over GST control)"
same,binding signal,ETS2,"1.21 fold enrichment (6-mer frequency, TF over GST control)"
same,binding signal,SPDEF,"1.19 fold enrichment (6-mer frequency, TF over GST control)"
same,binding signal,ETV7,"1.14 fold enrichment (6-mer frequency, TF over GST control)"
same,binding signal,ELF5,"1.15 fold enrichment (6-mer frequency, TF over GST control)"
same,binding signal,ETV3,"1.11 fold enrichment (6-mer frequency, TF over GST control)"
same,binding signal,ETV6,"1.17 fold enrichment (6-mer frequency, TF over GST control)"
